AMA1-RON2 inh: inhibitors of Plasmodium falciparum AMA1-RON2 interaction; Potency, µM (doses to about 58.2 µM), most hits filed as inhibitors; AID 720542; actives 0.2% (n = 360,000); AlphaScreen AMA1-biotinylated RON2 peptide binding; further: nearly all actives have a fitted effect of over 45% in size
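AMA1 (3D7) with his tag at 25 nM final met compounds first, then biotinylated RON2 peptide at 25 nM; detection used donor plus acceptor beads, 10 µg/mL apiece, read by AlphaScreen after 30 min at room temperature.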
SARS PLP yeast: SARS-CoV PLP inhibition in yeast; Potency, µM (highest dose often 32.9 µM), actives largely listed as activators; actives 0.19% (n = 330,000); S. cerevisiae expressing SARS-CoV PLpro, growth rescue; AID 485353; calls by dose curve; further: nearly all actives have a fitted effect of over 55% in size
Pf growth 48h: inhibits P. falciparum growth in the first generation, 48 h. P. falciparum luciferase growth in erythrocytes, 48 h. Potency, µM (titrated, usually from 28.7 µM), hits mostly inhibitors. actives 5.9% (n = 310,000). AID 504832
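First compound was added to culture medium, then infected red cells at 0.1% parasitemia and 2% hematocrit (final). After incubation at 37 C under 5% CO2, luciferase detection reagent was dispensed and light output recorded.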
Shiga inhibitor: Shiga toxin inhibition; actives 9.2% (n = 290,000); inhibition, % at 38.7 µM; AID 2315; Vero cells, Shiga toxin protein synthesis inhibition reporter; in the data active means inhibition mostly above about 28%, no sharp cut-off; inactive means mostly below about 43%
CHX counter: counter-screen for Shiga toxin inhibitors: cycloheximide protein synthesis inhibition. max response, %. actives 12% (n = 300,000). cell reporter, cycloheximide protein synthesis inhibition counterscreen; in the data active means max response mostly above about 13%, no sharp cut-off; inactive means mostly below about 14%; further: read at 38.3 µM for the half of the compounds with a filed dose
Pf growth 96h: inhibits malaria parasite growth, 96 h; P. falciparum luciferase reporter growth, 96 h; Potency, µM (top dose mostly 28.7 µM), actives largely listed as inhibitors; actives 6.9% (n = 320,000); AID 504834
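Parasite growth measured via integrated firefly luciferase reporter in P. falciparum. Infected erythrocytes at 2% hematocrit, 0.05% parasitemia final were treated 96 hours at 37 C under 5% CO2, and luminescence was read.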
Hits are given with their value; - = inactive; ? = inconclusive; . = not tested or not shown. In the library only some 19% were active in any assay of this set; here they are far more common. Unless noted, the call rests on the fitted dose curve; in most records, active means well fitted curve in the direction sought with a large enough effect; inconclusive means small, poorly fitted or top-dose-only effect, or another doubt; inactive means no such curve, though single readings can be large; an effect the other way counts as inactive or inconclusive.

SMILES	AMA1-RON2 inh	SARS PLP yeast	Pf growth 48h	Shiga inhibitor	CHX counter	Pf growth 96h
C=CCn1c(CCc2cc(C(C)(C)C)c(O)c(C(C)(C)C)c2)n[nH]c1=S	-	-	?	-	-	?
Cc1cccc(N(Cc2cc3cc(C)ccc3[nH]c2=O)C(=O)c2cccs2)c1	-	-	13µM	-	-	7.4µM
COCCn1c(SCC(=O)NC2CCCC2)nnc1C(C)C	-	-	-	-	-	-
O=C(Nc1nccs1)c1ccccc1Br	-	-	-	-	27.6	?
O=C(O)CCCN1C(=O)/C(=C/C=C/c2ccco2)SC1=S	-	-	-	-	-	-
CCOc1cc(/C=N/Nc2nc(Nc3ccccc3)nc(N3CCCCC3)n2)ccc1OCC(=O)O	-	-	-	-	-	-
CC(=NNC(=S)N1CCN(C2CCCCCC2)CC1)c1ccccn1	14µM	.	.	.	.	.
c1ccc(CN2CCCC3(CCCN(Cc4nc(COc5ccccc5)no4)C3)C2)cc1 (configuration not stated)	-	-	12µM	-	-	-
CCn1cc(S(=O)(=O)CC(=O)N2CCc3ccccc32)c2ccccc21	-	-	-	-	-	-
COc1ccnc(Oc2ccc3ccccc3c2)c1C#N	-	-	-	59.7	61.5	-
CN(C)c1ccc(C(=O)Nc2ccc(S(=O)(=O)Nc3nccs3)cc2)cc1	-	-	-	-	-	-
Cc1ccc2[nH]c(=O)c(CN(CC3COCCO3)C(=O)Nc3ccccc3F)cc2c1 (configuration not stated)	-	-	-	-	-	-
COc1cc(Br)cc(CNc2ccc(F)c([N+](=O)[O-])c2)c1O	-	-	-	-	-	-
CC(C)(C)n1cccc1/C=C1\C(=O)NC(=O)N(c2ccccc2)C1=O	-	-	-	-	-	10.4µM
COc1ccc(CNC(=O)Nc2ccc(C)cc2)cc1	-	-	-	76.1	24.2	-
CC(/C=N/Nc1nc(C)cc(=O)[nH]1)=C\c1ccccc1	-	-	-	60	42	-
O=C(O)CCC(=O)N1N=C(c2ccc(Br)cc2)CC1c1cccc(Br)c1 (configuration not stated)	-	-	6.6µM	-	-	-
Cc1cc(/C=C2/NC(=O)N(c3ccccc3)C2=O)c(C)n1-c1cccnc1	-	-	-	91	59	?
COc1cc(NC(=O)OCc2ccccc2)c2ncccc2c1	-	.	.	.	.	.
CN(CC(=O)NCc1ccccn1)S(=O)(=O)c1cc(Cl)ccc1Cl	-	.	-	.	.	-
COc1ccccc1C(=O)Nc1ccc(S(=O)(=O)N2CCCCC2c2cccnc2)cc1 (configuration not stated)	-	-	?	-	-	3.3µM
CC(=O)OC(C(=O)Nc1nccs1)c1ccccc1 (configuration not stated)	-	-	-	-	-	-
CCOCCC(=O)Nc1ccc2c(c1)c(=O)n(C)n2CC=C(C)C	-	.	.	.	.	.
CCn1c(NCc2ccco2)nc2ccccc21	-	-	-	-	-	?
Cc1cc(C(=O)N/N=C/c2ccco2)n[nH]1	-	-	-	-	28.8	-
SMILES	AMA1-RON2 inh	SARS PLP yeast	Pf growth 48h	Shiga inhibitor	CHX counter	Pf growth 96h
CC(=O)OC[C@H]1O[C@@H](Oc2cc3ccc(=O)oc3cc2OC(C)=O)[C@H](OC(C)=O)[C@@H](OC(C)=O)[C@@H]1OC(C)=O	-	.	.	.	.	.
O=C(Nc1ccc(O)c(-c2nc3ccccc3o2)c1)C1(c2ccccc2)CCCC1	-	-	15µM	-	-	-
Cc1cc(F)ccc1NCc1ccc([N+](=O)[O-])cc1	?	-	-	71	30	?
CC(C)OC(=O)NCCOC(=O)Nc1ccc(Cl)cc1	-	-	-	-	-	?
Cc1ccc(NC(=O)N2CCN(c3ncccc3C(F)(F)F)CC2)cc1	-	-	8.3µM	-	15	13µM
CCOC(=O)c1cnc(-c2ccccc2O)nc1Cl	-	-	-	70	36	-
O=[N+]([O-])c1ccccc1-c1ccc(C(=S)N2CCCC2)o1	-	-	-	97.3	44.0	-
COc1cccc(C(=O)COC(=O)c2n[nH]c(=O)c3ccccc23)c1	-	-	-	-	-	-
COc1ccc(C2N(Cc3ccccc3)CC(=O)N2/N=C(\C)c2ccccc2)cc1 (configuration not stated)	-	-	-	70.9	24.5	-
COc1cccc(NC(=O)COC(=O)CNC(=O)C2CCCCC2)c1	-	-	-	.	.	-
CC(=O)C(Sc1nc(N(C)C)nc(N(C)C)n1)C(=O)Nc1ccccc1 (configuration not stated)	-	-	-	-	-	-
COc1ccc(NC(=O)c2ccc(-n3cccn3)c([N+](=O)[O-])c2)cc1	-	-	-	-	-	-
O=C(Nc1cccc(S(=O)(=O)N2CCCC2)c1)c1ccccc1OC(F)F	-	-	?	-	-	?
Cc1cc(NC(=O)c2ccccc2)n(C)n1	-	-	-	-	-	-
CCOc1ccc(/C=C/C(=O)c2cc(Br)ccc(=O)c2O)cc1	?	-	10µM	-	-	9.3µM
O=C(CSCc1ccc(Cl)cc1)c1ccco1	.	-	-	-	20.7	-
COc1ccc(Cl)cc1NC(=O)CN(C)C(=O)c1ccc(-n2cncn2)cc1	-	-	.	.	.	.
COCCn1c(C)cc(C(=O)COc2cccnc2[N+](=O)[O-])c1C	-	-	-	53	32	-
CCc1ccc2nc(NC(=O)c3ccc(N4C(=O)CCC4=O)cc3)sc2c1	-	-	-	38	22	-
CCn1nc(NC(=O)c2ccncc2)c2cc3cccc(C)c3nc21	-	-	-	-	-	2.1µM
CC(C)(CNc1ccc(C(F)(F)F)cc1[N+](=O)[O-])N1CCOCC1	-	-	9.3µM	-	-	5.9µM
O=C(Cn1cnc2c(oc3ccccc32)c1=O)NCC1CCCO1 (configuration not stated)	-	-	-	-	-	?
CCc1ccccc1NC(=O)Nc1ccon1	-	-	-	-	-	-
CC1(C(=O)NS(=O)(=O)c2cccc(C#N)c2)CCN1C(=O)Cc1ccccc1 (configuration not stated)	-	.	.	.	.	.
CC(=O)c1cccc(NC(=O)c2nc(-c3ccccc3)oc2C)c1	-	-	-	-	-	-

Screening data deposited in PubChem by National Center for Advancing Translational Sciences (NCATS).
